Consider 50 molecules from ChEMBL document CHEMBL3988442, “University of Dundee, Small-Polar-MMV Screening Library” (2021).

For assay [1], the target named is T1, Aspartate--tRNA(Asp/Asn) ligase (Mycobacterium tuberculosis (strain ATCC 25618 / H37Rv)) (UniProt P9WFW3). Further: in the data most compounds retested in dose-response had high values.
T1 sequence (whole entry): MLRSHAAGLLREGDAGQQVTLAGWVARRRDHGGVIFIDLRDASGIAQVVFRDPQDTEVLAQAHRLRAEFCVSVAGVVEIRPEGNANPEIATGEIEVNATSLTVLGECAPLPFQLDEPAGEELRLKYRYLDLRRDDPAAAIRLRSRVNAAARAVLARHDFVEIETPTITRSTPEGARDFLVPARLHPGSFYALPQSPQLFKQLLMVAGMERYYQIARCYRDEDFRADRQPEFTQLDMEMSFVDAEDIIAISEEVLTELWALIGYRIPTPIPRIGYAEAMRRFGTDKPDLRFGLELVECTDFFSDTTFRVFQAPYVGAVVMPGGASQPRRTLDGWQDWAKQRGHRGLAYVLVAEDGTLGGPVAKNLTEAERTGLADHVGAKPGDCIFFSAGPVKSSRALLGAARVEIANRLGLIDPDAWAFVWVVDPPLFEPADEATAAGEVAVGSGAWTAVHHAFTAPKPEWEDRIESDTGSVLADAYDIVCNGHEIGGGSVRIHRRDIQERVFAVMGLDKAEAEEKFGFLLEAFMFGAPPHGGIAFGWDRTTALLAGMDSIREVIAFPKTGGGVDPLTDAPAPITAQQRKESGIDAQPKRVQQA
Kind of assay: Assay for Asp RNA synthetase-1 from Mycobacterium tuberculosis. The format is functional. The arrangement: scale not given: direction of the effect not stated beside the values. The conditions noted are these: 30 µM.

Assay [2] concerns the target Shiga toxin 2 (Escherichia coli O157:H7) (UniProt P09385+P09386). Description: E. coli 0.157:H7 Shiga Toxin SOP - stx2 screening assay. Format: functional. Set-up: scale not given: direction of the effect not stated beside the values. The conditions noted are these: 30 µM.

In the case of `COc1ccc(-c2nnc(SC(C)C(=O)NCC(C)C)[nH]2)c(OC)c1` (stereo not given), the Percent Effect in assay [1] was 7.67%; in assay [2] it was 8.94%.

Take `CS(=O)(=O)N1CCCC12CCCN(S(=O)(=O)c1cc(F)cc(F)c1)C2` (stereo not given): the values for the Percent Effect in assay [1] and in assay [2] were -0.24% and 2.89%, respectively.

Consider `CN(Cc1ccccc1Br)C(=O)Cn1nc(-c2ccc(F)cc2)oc1=O`, for which the Percent Effect in assay [1] was 7.4%; in assay [2], -11.3%.

Take `Cc1noc(C)c1CCC(=O)N1CCN(CCn2cncn2)CC1`: the Percent Effect was 6.07% in assay [1] and -7.17% in assay [2].

As for `COc1ccc2c(c1)CN(Cc1nc3ccsc3c(=O)[nH]1)CC2`, the Percent Effect in assay [1] was -2.11%; in assay [2] it was 10.8%.

Take `CC(=O)NCCc1ccc(C(=O)N2CCCC2c2cnn(C)c2)cc1` (stereo not given): the Percent Effect in assay [1] stood at 3.04%; in assay [2] it was 21.3%.

Regarding `CCn1ccnc1-c1nc2cc(S(=O)(=O)N3CCCC3)ccc2n1C`, the Percent Effect is -4.2% in assay [1] and -15.7% in assay [2].

As for `Cc1nn(C)c(C)c1C1CCCN1C(=O)CCc1cscn1` (stereo not given), the Percent Effect in assay [1] was -2.02%; in assay [2] it was 20.4%.

For `COc1c(C2CCCN2C(=O)Cc2c(C)noc2C)c(C)nn1C` (stereo not given), the Percent Effect in assay [1] is -3.25%; in assay [2], 6.14%.

As for `Cc1nccn1-c1cccc(C2CCCN(C3CCCCC3)C2)n1` (stereo not given), the Percent Effect in assay [1] is -3.11%; in assay [2], -8.84%.

Regarding `O=C(c1ccncc1)N1CCC(c2nc(O)cc(-c3cccnc3)n2)C1` (stereo not given), the Percent Effect in assay [1] is -1.81%; in assay [2], 4.42%.

In the case of `CCN1CCN(c2ccc(F)cc2C(C)NCc2ccncc2)CC1` (stereo not given), the Percent Effect was -0.494% in assay [1] and 14.3% in assay [2].

Consider `N#Cc1ccccc1OCCN1CCCCC1Cn1cncn1` (stereo not given), for which the Percent Effect came to 3.26% in assay [1] and 5.17% in assay [2].

`CCn1nc(CC(C)C)cc1C(=O)NCCCOC`: the results for the Percent Effect in assay [1] and in assay [2] were -0.668% and 11.5%, respectively.

Turning to `COc1c(CNC2CCN(C(=O)C3CC3)CC2)c(C(C)C)nn1C`, the Percent Effect was found to be 1.69% in assay [1] and 29.5% in assay [2].

Take `NCc1cn(-c2ccccc2C(=O)NCc2cccc(Cl)c2)cn1`: the results for the Percent Effect in assay [1] and in assay [2] were -0.574% and 40.7%, respectively.

For the molecule `O=C(c1ccoc1)N1CC[C@H]2OCC[C@@]2(COc2ncccc2F)C1`, the Percent Effect in assay [1] is -0.296%; in assay [2], 3.1%.

In the case of `COc1ccc(CCNC(=O)NC2CCCC2)cc1OC`, the Percent Effect in assay [1] was 2.58%; in assay [2], -10.6%.

In the case of `O=C(CSC1=NS(=O)(=O)c2cc(F)ccc2N1)Nc1cccc(Cl)c1`, the Percent Effect in assay [1] was 4.04%; in assay [2], -1.14%.

Turning to `CS(=O)(=O)CCN1CCC2(CCCN(C3CCOCC3)C2=O)C1` (stereo not given), the Percent Effect was 1.8% in assay [1] and -11.9% in assay [2].

Turning to `O=S1(=O)COCCN1Cc1cccc(Cl)c1`, the values for the Percent Effect in assay [1] and in assay [2] were -0.479% and 10.7%, respectively.

With `CS(=O)(=O)CCC(=O)Nc1cnn(-c2ccccc2Cl)c1`, the Percent Effect was -3.18% in assay [1] and -52.3% in assay [2].

Take `CNC(=O)c1cnc(/C=C/c2ccc(OC)c(O)c2)s1`: the figures for the Percent Effect in assay [1] and in assay [2] were 1.65% and -56.5%, respectively.

For the molecule `Cc1nc(N2CCCC2)nc2c1CN(C(C)C)CC2`, the Percent Effect is 1.86% in assay [1] and -13.3% in assay [2].

As for `CN(C)S(=O)(=O)N1CCCC(c2cccc(Cc3ccccc3)n2)C1` (stereo not given), the Percent Effect in assay [1] amounted to 2.78%; in assay [2], 67.3%.

On to `O=C(O)[C@@H]1CN(C(=O)c2cc(C3CC3)n[nH]2)C[C@H]1c1cccc(F)c1`, for which the Percent Effect was -3.42% in assay [1] and -8.72% in assay [2].

As for `Cc1ccccc1-c1cc(C(=O)N2CCn3c(C)nnc3C2)[nH]n1`, the Percent Effect was -2.28% in assay [1] and -13.5% in assay [2].

Regarding `Cc1nccn1CCCC(=O)N1CCC(Nc2cccnn2)CC1`, the Percent Effect was -0.211% in assay [1] and -6.43% in assay [2].

With `Cc1cccc(C(=O)NC2CCN(c3cnn(C)c3)C2=O)n1` (stereo not given), the Percent Effect in assay [1] is 2.04%; in assay [2], -29.9%.

Take `Cc1ccc(N2CC3(COCCN(Cc4nccs4)C3)OCC2=O)s1` (stereo not given): the Percent Effect in assay [1] is 7.04%; in assay [2] it was -13.5%.

Consider `Cc1cc(CN2CCC(CNC(=O)c3ccc(O)c(Cl)c3)C2)[nH]n1` (stereo not given), for which the figures for the Percent Effect in assay [1] and in assay [2] were 3.15% and -15.7%, respectively.

For `CC(C)C(Sc1nnnn1C1CC1)C(=O)NCc1cccnc1` (stereo not given), the Percent Effect in assay [1] was -3.1%; in assay [2], -4.91%.

On to `CNc1nc(CNC(=O)Nc2cccc(F)c2)cs1`, for which the values for the Percent Effect in assay [1] and in assay [2] were -1.08% and -9.25%, respectively.

Turning to `COc1ccc(C2=CCN(C(=O)C3CC(=O)N(C4CC4)C3)CC2)cc1` (stereo not given), the Percent Effect in assay [1] came out at 1.54%; in assay [2] it was 2.8%.

Take `Cc1cc(C)n(CC2CCCCN2C(=O)c2ccc3c(c2)OCO3)n1` (stereo not given): the Percent Effect in assay [1] is -5.57%; in assay [2], -5.42%.

With `Cc1noc(C(C)N2CCN(CCC(=O)N3CCCCC3)CC2)n1` (stereo not given), the Percent Effect in assay [1] was -2.64%; in assay [2], 7.71%.

As for `COC[C@H]1CCC[C@]12CN(CCc1ccccc1)CCO2`, the Percent Effect is -1.02% in assay [1] and -22% in assay [2].

With `Cc1ccc(CC2CCCN2CC(=O)NCc2cccnc2)cc1` (stereo not given), the Percent Effect in assay [1] turned out to be 0.509%; in assay [2], 16.7%.

On to `CC(O)CN(CC(=O)NC(=O)NC1CC1)c1ccccc1` (stereo not given), for which the Percent Effect is -1.82% in assay [1] and 4.59% in assay [2].

In the case of `CN(C)C(=O)CN1C[C@@H]2CC[C@H](C1)N(Cc1cccc(Cl)c1Cl)C2`, the Percent Effect was found to be 0.661% in assay [1] and 1.27% in assay [2].

Turning to `Cc1ccc(NC(=O)CNc2cccc3c2CCCC3)c(Br)c1`, the Percent Effect in assay [1] is -0.719%; in assay [2], 7.99%.

For `Cc1nc(CC(=O)N2CCCCC2c2ccn3ccnc3n2)cs1` (stereo not given), the figures for the Percent Effect in assay [1] and in assay [2] were -0.0744% and 4.13%, respectively.

Turning to `COc1ccccc1CCN(C)C(=O)NC(C)c1nncn1C` (stereo not given), the Percent Effect in assay [1] is -4.13%; in assay [2], 1.17%.

Regarding `Cc1ncc2c(n1)CN(Cc1nc3ccccc3o1)CC2`, the Percent Effect in assay [1] was -5.8%; in assay [2], -2.56%.

For the molecule `Cc1occc1C(=O)N1CCC[C@]2(C[C@@H](OCc3ccncc3)CO2)C1`, the Percent Effect in assay [1] is 6.93%; in assay [2] it was -29.1%.

As for `Cc1noc(C2CCN(C(=O)CCNS(C)(=O)=O)CC2)n1`, the Percent Effect in assay [1] was -0.989%; in assay [2], -13.5%.

`c1cncc(OCC2CN(Cc3ccco3)Cc3nccn3C2)c1` (stereo not given): the Percent Effect in assay [1] was -1.34%; in assay [2], -17.2%.

With `CCC1=N[C@@]2(CC[C@@H]3CN(C(=O)NCc4ccccc4)C[C@@H]32)C(=O)N1C`, the Percent Effect turned out to be 2.18% in assay [1] and 3.06% in assay [2].

Consider `CC(=O)Nc1nc(C(=O)N2CCCC(c3cc(C)[nH]n3)C2)cs1` (stereo not given), for which the results for the Percent Effect in assay [1] and in assay [2] were 0.141% and -12.2%, respectively.

For `Cc1ccc(-c2nnc(CN3CCOC(Cn4cccn4)C3)o2)cc1` (stereo not given), the Percent Effect was -0.257% in assay [1] and -10.3% in assay [2].
